These results are taken from PubChem BioAssay.

In test [1] the test system is Plasmodium falciparum Sir2 (PF13_0152, Sir2A). Put plainly: Plasmodium falciparum Sir2A binding compounds – biochemical, small-molecule microarray, 635 nm fluorescence, primary screen (AID 1098).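 Further: score merges spot fluorescence intensity with its signal-to-noise ratio.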 The following applies: fluorescence 635 nm, higher = more signal.
The nature of test [2]: probe aDKK1 binding to arrayed compounds – biochemical, biotinylated probe, 635/667 nm fluorescence, primary screen (AID 1099).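 Further: score merges 667nm spot fluorescence with signal to noise across triplicate slides.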 The settings on record: small-molecule microarray, higher = more signal.
Test [3] is described as follows: probe aCHRDL2 binding to arrayed compounds – biochemical, biotinylated probe, 635/667 nm fluorescence, primary screen (AID 1100). The following applies: small-molecule microarray, higher = more signal.
A short description of test [4]: change in splice reporter luminescence, either direction, cell-based, HEK293, spliceosome inhibition project, primary screen (AID 1101).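 Further: HEK293 cells carrying a splicing-competent luciferase reporter gene; test concentration not given here.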 The following applies: HEK293 splicing luciferase reporter, 24 h, higher = more signal, called active from +8 up or from −8 down.
Test [5] concerns the target Fibroblast growth factor 10 (Homo sapiens) (UniProt O15520). Put plainly: compounds binding fibroblast growth factor 10 – biochemical, small-molecule microarray, 635 nm fluorescence, primary screen (AID 1102). The settings on record: FGF10 binding, fluorescence 635 nm, higher = more signal.
In test [6] the test system is glycogen synthase kinase-3 (GSK3A per assay name; protocol says GSK3B). Put plainly: compounds binding glycogen synthase kinase-3 – biochemical, small-molecule microarray, 635 nm fluorescence, GSK3A, primary screen (AID 1103). Further: the record names both GSK3A and GSK3B. The following applies: fluorescence 635 nm, higher = more signal.
For test [7], the target named is Epidermal growth factor receptor (Homo sapiens) (UniProt P00533). Put plainly: compounds binding epidermal growth factor receptor – biochemical, small-molecule microarray, 635 nm fluorescence, primary screen (AID 1104).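 Further: score merges 667 nm emission intensity with spot signal to noise over triplicate slides.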 The settings on record: EGFR binding, higher = more signal.
Epidermal growth factor receptor (Homo sapiens), sequence (P00533 whole entry, looked up): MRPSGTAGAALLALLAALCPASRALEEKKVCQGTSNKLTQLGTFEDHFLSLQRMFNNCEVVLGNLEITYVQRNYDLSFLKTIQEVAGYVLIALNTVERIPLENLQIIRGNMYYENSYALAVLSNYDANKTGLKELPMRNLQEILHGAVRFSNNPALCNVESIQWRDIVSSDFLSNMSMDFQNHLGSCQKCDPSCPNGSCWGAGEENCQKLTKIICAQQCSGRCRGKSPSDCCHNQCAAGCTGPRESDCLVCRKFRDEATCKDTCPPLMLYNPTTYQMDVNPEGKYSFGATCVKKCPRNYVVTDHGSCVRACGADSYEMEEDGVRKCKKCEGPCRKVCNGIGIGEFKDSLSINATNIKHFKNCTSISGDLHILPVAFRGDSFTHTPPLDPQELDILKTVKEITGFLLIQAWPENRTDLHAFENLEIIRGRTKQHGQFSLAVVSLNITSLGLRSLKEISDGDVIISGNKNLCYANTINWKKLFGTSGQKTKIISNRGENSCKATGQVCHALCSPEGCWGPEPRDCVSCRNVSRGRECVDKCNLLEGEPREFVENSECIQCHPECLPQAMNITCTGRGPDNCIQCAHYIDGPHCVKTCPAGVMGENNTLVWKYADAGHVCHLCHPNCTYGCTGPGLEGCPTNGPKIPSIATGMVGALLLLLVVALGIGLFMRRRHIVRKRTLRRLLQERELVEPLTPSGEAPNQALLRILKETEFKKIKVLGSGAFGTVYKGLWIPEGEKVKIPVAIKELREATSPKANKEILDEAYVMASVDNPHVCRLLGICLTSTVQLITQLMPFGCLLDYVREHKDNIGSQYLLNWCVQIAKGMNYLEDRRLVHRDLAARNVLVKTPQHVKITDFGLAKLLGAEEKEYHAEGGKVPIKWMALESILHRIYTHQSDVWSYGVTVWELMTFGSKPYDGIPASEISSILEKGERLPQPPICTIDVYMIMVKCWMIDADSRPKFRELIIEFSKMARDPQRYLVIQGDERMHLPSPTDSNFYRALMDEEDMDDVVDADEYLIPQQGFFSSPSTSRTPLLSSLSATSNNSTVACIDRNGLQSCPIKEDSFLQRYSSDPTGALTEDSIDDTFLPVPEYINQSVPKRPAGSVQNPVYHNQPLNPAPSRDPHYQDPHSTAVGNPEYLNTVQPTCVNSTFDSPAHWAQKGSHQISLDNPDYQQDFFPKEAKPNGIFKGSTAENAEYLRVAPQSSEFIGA
Test [8] concerns the target Follistatin-related protein 3 (Homo sapiens) (UniProt O95633). Put plainly: compounds binding follistatin-related protein 3 – biochemical, small-molecule microarray, 635 nm fluorescence, primary screen (AID 1105).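 Further: score merges emission near 667 nm and signal to noise per printed spot across three slides.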 The settings on record: FSTL3 binding, higher = more signal.
For test [9], the target named is Dickkopf-related protein 1 (Homo sapiens) (UniProt O94907). Put plainly: small molecules binding DKK1 protein – biochemical, small-molecule microarray, 635 nm fluorescence scan, primary screen (AID 1106).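 Further: score merges emission near 667 nm with signal to noise over three replicate slides.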 The settings on record: higher = more signal.
Dickkopf-related protein 1 (Homo sapiens), sequence (O94907 whole entry, looked up): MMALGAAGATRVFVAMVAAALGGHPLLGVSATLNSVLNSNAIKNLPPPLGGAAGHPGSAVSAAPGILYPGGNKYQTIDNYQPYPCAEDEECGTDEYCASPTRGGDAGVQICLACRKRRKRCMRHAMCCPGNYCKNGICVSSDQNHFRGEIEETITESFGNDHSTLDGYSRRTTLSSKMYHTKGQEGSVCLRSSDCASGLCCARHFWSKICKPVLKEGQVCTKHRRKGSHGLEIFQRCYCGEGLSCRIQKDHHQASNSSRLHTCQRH
Test [10] concerns Inhibin beta A chain (activin A). Put plainly: small molecules binding activin A – biochemical, small-molecule microarray, 635 nm fluorescence scan, primary screen (AID 1107).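 Further: mouse activin A protein probed at 4.33 µg/mL on printed slides; score merges bound-protein fluorescence near 667 nm with spot signal-to-noise.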 The following applies: INHBA, higher = more signal.
The subject of test [11] is Human papillomavirus type 1a protein E7 (residues 44-93). Put plainly: small molecules binding HPV E7 44-93 – biochemical, small-molecule microarray, residues 44-93, 635 nm fluorescence, primary screen (AID 1108).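 Further: E7 fragment applied at 1 µg/mL in TBST for 1 h at 4 C; score combines spot fluorescence with its signal to noise ratio.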 The settings on record: fluorescence 635 nm, higher = more signal.
Test [12] can be described thus: hepatitis C replication reporter changes, two-sided – Huh7 cells, luciferase reporter, HCV replication inhibitor project, primary screen (AID 1109).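 Further: huh7 hepatoma cells harbouring a luciferase neomycin HCV replicon reporter; luciferase luminescence as measure of HCV replicon replication; test concentration not given here.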 The following applies: Huh7 HCV replicon luciferase reporter, 48 h; higher = more signal.
Test [13] concerns the target Left-right determination factor 2 (Homo sapiens) (UniProt O00292). The test can be described thus: small molecules binding LEFTY2 protein – biochemical, small-molecule microarray, 635 nm fluorescence scan, primary screen (AID 1110). The following applies: higher = more signal.
Test [14] addresses Calmodulin-1 (Homo sapiens) (UniProt P0DP23). The test can be described thus: small molecules binding calmodulin-1 with EGTA – biochemical, small-molecule microarray, Cy5-labelled CALM1, profiling panel (AID 1111).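 Further: labelled calmodulin applied in Tris saline Tween buffer holding calcium plus EGTA and DTT.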 The settings on record: Cy5-CALM1 binding fluorescence, higher = more signal.
The target is the same in test [15]. Put plainly: small molecules binding Ca-loaded calmodulin-1 – biochemical, small-molecule microarray, Cy5-labelled CALM1, plus calcium, artefact control for SMM control-protein annotation, profiling panel (AID 1112).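 Further: score merges spot fluorescence with signal to noise from triplicate slides.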 The settings on record: Cy5-CALM1 binding fluorescence, higher = more signal.
Test [16] in a line: probe aWnt5a binding to arrayed compounds – biochemical, biotinylated probe, 635/667 nm fluorescence, primary screen (AID 1113).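 Further: score merges 667 nm fluorescence intensity with signal-to-noise per printed feature.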 The following applies: small-molecule microarray, higher = more signal.
Test [17] can be described thus: probe aShh binding to arrayed compounds – biochemical, biotinylated probe, 635/667 nm fluorescence, primary screen (AID 1114).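 Further: probe is biotin-labelled aShh protein from a stem cell growth factor screen; measures binding of labelled protein to compounds printed on the slide; score merges feature fluorescence at 667 nm with signal-to-noise.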 The settings on record: small-molecule microarray, higher = more signal.
The nature of test [18]: probe aNog binding to arrayed compounds – biochemical, biotinylated probe, 635/667 nm fluorescence, primary screen (AID 1115).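 Further: probe is biotinylated aNog protein used at 0.15 µg/mL for 1 h at 4 C; z-score combines 667 nm fluorescence of each spot with its signal to noise.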 The following applies: small-molecule microarray, higher = more signal.
In test [19] the target is Torsin-1A-interacting protein 1 (Homo sapiens) (UniProt Q5JTV8). The test can be described thus: compound microarray binding of lysate hLAP1 – cell lysate, small-molecule microarray, COS7 lysate, 635/667 nm fluorescence, primary screen (AID 1116). The following applies: 635 nm fluorescence, higher = more signal.
Torsin-1A-interacting protein 1 (Homo sapiens), sequence (Q5JTV8 whole entry, looked up): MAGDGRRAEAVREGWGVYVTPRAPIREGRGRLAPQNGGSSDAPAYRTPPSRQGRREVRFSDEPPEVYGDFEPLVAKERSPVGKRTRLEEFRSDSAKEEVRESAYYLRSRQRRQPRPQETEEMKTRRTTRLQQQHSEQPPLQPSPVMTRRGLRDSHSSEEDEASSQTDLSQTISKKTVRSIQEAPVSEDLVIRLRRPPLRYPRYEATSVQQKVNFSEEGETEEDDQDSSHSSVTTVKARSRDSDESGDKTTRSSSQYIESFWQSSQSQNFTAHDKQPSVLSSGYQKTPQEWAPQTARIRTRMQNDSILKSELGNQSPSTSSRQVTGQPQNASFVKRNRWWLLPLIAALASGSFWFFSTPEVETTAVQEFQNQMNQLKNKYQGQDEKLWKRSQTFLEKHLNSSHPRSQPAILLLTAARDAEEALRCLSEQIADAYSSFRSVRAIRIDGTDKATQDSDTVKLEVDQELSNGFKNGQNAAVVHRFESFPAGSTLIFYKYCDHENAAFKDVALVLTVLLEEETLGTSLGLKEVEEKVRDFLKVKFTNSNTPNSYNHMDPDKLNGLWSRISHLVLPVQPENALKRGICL
The target in test [20] is Alpha-bungarotoxin (Bungarus multicinctus) (UniProt P60615). The test can be described thus: compounds binding labelled alpha-BTX control protein – biochemical, small-molecule microarray, Alexa647 label, 635/667 nm fluorescence, artefact control for SMM control protein annotation, profiling panel (AID 1117). The settings on record: alpha-BTX-A647 binding fluorescence, higher = more signal.
Alpha-bungarotoxin (Bungarus multicinctus), sequence (P60615 whole entry, looked up): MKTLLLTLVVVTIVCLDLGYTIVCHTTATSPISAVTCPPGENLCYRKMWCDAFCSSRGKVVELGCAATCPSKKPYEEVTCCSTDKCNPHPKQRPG

The source made the active and inactive calls.

Fibroblast growth factor 10 (Homo sapiens), sequence (O15520 whole entry, looked up): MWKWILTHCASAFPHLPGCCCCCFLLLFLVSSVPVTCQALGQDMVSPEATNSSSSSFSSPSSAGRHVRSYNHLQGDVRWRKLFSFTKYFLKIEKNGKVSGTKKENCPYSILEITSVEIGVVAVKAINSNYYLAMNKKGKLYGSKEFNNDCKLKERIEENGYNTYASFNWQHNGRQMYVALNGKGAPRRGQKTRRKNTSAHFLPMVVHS
Follistatin-related protein 3 (Homo sapiens), sequence (O95633 whole entry, looked up): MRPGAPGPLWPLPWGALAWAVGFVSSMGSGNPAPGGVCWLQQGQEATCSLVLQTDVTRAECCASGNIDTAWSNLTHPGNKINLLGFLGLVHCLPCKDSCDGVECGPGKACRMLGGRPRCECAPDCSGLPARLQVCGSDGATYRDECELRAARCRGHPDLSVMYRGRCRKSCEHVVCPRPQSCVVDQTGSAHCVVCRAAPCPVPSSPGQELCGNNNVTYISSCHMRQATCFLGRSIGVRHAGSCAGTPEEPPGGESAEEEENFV
Left-right determination factor 2 (Homo sapiens), sequence (O00292 whole entry, looked up): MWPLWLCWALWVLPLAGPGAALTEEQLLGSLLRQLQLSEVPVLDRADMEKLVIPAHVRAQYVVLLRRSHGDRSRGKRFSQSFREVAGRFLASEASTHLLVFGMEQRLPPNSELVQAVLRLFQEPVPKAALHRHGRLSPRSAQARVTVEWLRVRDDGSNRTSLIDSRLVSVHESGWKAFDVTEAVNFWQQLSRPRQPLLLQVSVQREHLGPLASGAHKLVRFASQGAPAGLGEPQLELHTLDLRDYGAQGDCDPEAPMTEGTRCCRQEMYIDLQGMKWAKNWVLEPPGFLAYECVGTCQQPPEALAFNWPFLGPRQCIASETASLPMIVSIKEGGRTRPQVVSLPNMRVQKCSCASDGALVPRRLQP

`COc1ccc(C(O)C2C=CC3C(=O)N(c4ccccc4)C(=O)C3N2Nc2ccc([N+](=O)[O-])cc2)cc1OCc1ccccc1` (stereo not given): the composite z-score in test [1] stood at 1.4; in [2], 1.86; in test [3], 1.15; in test [5], 1.02; in test [6] it was 0.735; in test [7] it was 0.534. The composite z-score was 0.763 in test [8]; -0.0143 in [9]; 1.07 in test [10]; 0.664 in [11]; 0.0921 in test [13]; 0.804 in test [14]. Besides, the composite z-score is 0.584 in test [15]; 1 in test [16]; 0.504 in test [17]; 2.27 in [18]; 0.979 in test [19]; 1.27 in test [20]. Besides, the z-score in test [4] was 0.465 (inactive); in test [12] it was 0.872.

Take `COC(=O)[C@@]1(Cc2ccccc2)[C@H]2c3cc(C(=O)N4CCCC4)n(Cc4ccc(C)o4)c3C[C@H]2CN1C(=O)c1ccccc1`: the composite z-score is 1.21 in test [1]; 0.526 in test [2]; 1.13 in test [3]; -0.143 in test [5]; 0.0411 in [6]; 0.36 in test [7]. In addition, the composite z-score in test [8] is 0.276; in test [9], -0.578; in [10], 1.23; in test [11], 0.114; in test [13], -0.334; in test [14] it was 1.58. In addition, the composite z-score was -0.149 in test [15]; -0.213 in test [16]; -0.214 in test [17]; -0.153 in test [18]; 0.618 in test [19]; 0.326 in test [20]. Moreover, the z-score in [4] was -2.62 (inactive); in test [12] it was -1.82.

Take `CC(C)C[C@@H]1NC(=O)[C@H]2C[C@@H](C(=O)NCCCCCCNC(=O)CS)[C@@H](c3cccc(OCCO)c3)N2C1=O`: the composite z-score was 1.54 in test [1]; 0.0362 in test [2]; -0.139 in [3]; 1.39 in [5]; 1.27 in [6]; 1.23 in test [7]. Further, the composite z-score in test [8] was found to be 1.49; in test [9], 1.94; in test [10] it was 0.525; in test [11], 1.41; in [13], 1.45; in test [14], 0.83. The composite z-score was -0.587 in test [15]; -0.001 in [16]; -0.282 in test [17]; -0.152 in [18]; 1.95 in test [19]; 1.17 in test [20]. For the same compound, the results for the z-score in test [4] and in test [12] were -0.576 (inactive) and -0.117, respectively.

With `COCCOC(=O)N1C(=O)[C@@]2(c3cc(C#CCCO)ccc31)[C@H](C(=O)NC[C@H](O)c1ccccc1)[C@H]1C(=O)O[C@H](c3ccccc3)[C@H](c3ccccc3)N1[C@@H]2c1ccc(O)cc1`, the composite z-score in test [1] was 0.0479; in [2] it was -0.194; in [3], 0.146; in test [5] it was 0.518; in [6] it was -0.417; in [7], -0.243. The composite z-score in test [8] is 0.599; in test [9] it was 0.165; in test [10], -0.0769; in [11], 0.727; in test [13] it was -0.186; in [14], 0.302. The composite z-score in test [15] was 0.262; in test [16] it was -0.0519; in test [17] it was -0.416; in test [18], -0.0784; in test [19], 1.11; in [20], 0.476. Further, the z-score in [4] is -0.267 (inactive); in test [12], -0.485.

Consider `COC(=O)[C@@]1(Cc2ccccc2N=[N+]=[N-])COC(c2ccc(OCCCO)cc2)=N1`, for which the composite z-score in [1] was 1.48; in [2], 0.89; in test [3], 1.26; in test [5] it was 0.0938; in test [6] it was 0.478; in test [7], -0.3. Further, the composite z-score in [8] was -0.0373; in test [9] it was -0.349; in test [10], 1.52; in [11] it was 1.02; in test [13], -0.675; in test [14] it was 0.238. Further, the composite z-score in test [15] was 0.0554; in test [16] it was -0.15; in [17], 0.333; in test [18], 0.0531; in test [19], 0.852; in [20], 1.4. Further, the z-score in test [4] is -0.127 (inactive); in test [12], -0.0499.

On to `CN(C)C(=O)[C@]1(CCC(=O)OC(C)(C)C)N=C(c2ccc(OCCCO)cc2)O[C@@H]1c1ccccc1N=[N+]=[N-]`, for which the composite z-score is 1.44 in test [1]; 0.533 in test [2]; 0.863 in test [3]; 1.25 in test [5]; 1.33 in test [6]; 0.17 in test [7]. Moreover, the composite z-score in test [8] is 0.644; in [9] it was -0.394; in [10] it was 0.252; in test [11], 1.54; in test [13], -0.12; in test [14], 1.22. Further, the composite z-score amounted to 0.463 in test [15]; 0.173 in test [16]; 0.14 in test [17]; 1.02 in [18]; 2.07 in [19]; 1.36 in test [20]. In addition, the values for the z-score in test [4] and in [12] were -0.194 (inactive) and 0.929, respectively.
